Screening results deposited in PubChem by several laboratories.
PfHsp90 set2: growth inhibition of yeast expressing Plasmodium Hsp90 | AID 504621 | hit rate 0.32% among 310,000 | S. cerevisiae expressing PfHsp90, BacTiter-Glo ATP, 48 h; yeast lacking PDR1 and PDR3 efflux regulators | inhibition, % at 9.4 µM;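 active = every replicate shows inhibition above about 80%, whatever the replicate mean, limit read from the data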;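 note: 0% = DMSO neutral controls and 100% = 20 µM radicicol positive controls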
tim10-1 inh: tim10-1 yeast growth inhibition; S. cerevisiae tim10-1 ts strain growth, BacTiter-Glo, 24 h; inhibition, % at 20 µM; hit rate 2.2% among 330,000; AID 463190;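 active = inhibition of at least 40%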;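 note: mutant grown at 25 °C; 0% = DMSO wells with yeast and 100% = wells holding no yeast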
NALP3 yeast inh: inhibitors of NALP3 inflammasome in yeast; Yeast reconstituted NLRP3/ASC/caspase-1, beta-gal luminescence, 24 h; inhibition, % at 10 µM; hit rate 0.39% among 330,000;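 active = inhibition of 50% or more; inactive = inhibition below 50%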;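 note: plate controls were induced DMSO wells for no effect and uninduced yeast grown without galactose for full effect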
TIM10 inh: growth inhibitors of TIM10 yeast strain | S. cerevisiae TIM10 strain growth, BacTiter-Glo luminescence, 24 h | inhibition, % at 10 µM | hit rate 1.4% among 330,000;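 active = inhibition of 40% or more at the single tested concentration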;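 note: wild-type TIM10 isogenic control strain grown at permissive 25 °C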
tim23-1 inh: growth inhibitors of tim23-1 mutant yeast. S. cerevisiae tim23-1 growth, BacTiter-Glo luminescence, 24 h. inhibition, % at 20 µM. hit rate 1.3% among 330,000. AID 463212;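 active = growth inhibition of the mutant yeast at or above 50%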;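 note: temperature-sensitive mutant grown at 25 °C; plate controls were DMSO-treated mutant yeast for no effect and medium wells lacking yeast for full effect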
tim10-1 confirm: tim10-1 yeast growth inhibition, confirmed; shares compounds with tim10-1 inh; S. cerevisiae tim10-1 ts strain growth, BacTiter-Glo, 24 h; inhibition, % at 20 µM; hit rate 56% among 7,400; AID 463213;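 active = inhibition of yeast growth at or above a set limit in either of two repeat tests at 20 µM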;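 note: tim10-1 mutant grown at permissive 25 °C to find synthetic lethal compounds; 0% = DMSO yeast wells and 100% = medium wells without yeast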
Active calls of the source: *; . = not tested or not shown. Most compounds without a hit are left out; they make up all but 3.7% or so of the library.

SMILES | PfHsp90 set2 | tim10-1 inh | NALP3 yeast inh | TIM10 inh | tim23-1 inh | tim10-1 confirm
COc1cccc2c1SCc1ccccc1C2CC(N)=O (centres undefined) | -2 | 11 | 1 | 18 | 18 | .
COc1ccccc1-c1ccc(/C=C2/C=C(CC(C)C)OC2=O)o1 | 6 | 42* | 16 | 22 | 31 | 36*
CC(C)OC(=O)c1ccc2nc3ccccc3nc2c1 | -102 | 41* | 31 | 2 | 20 | 11
CC(C)(C)NC(=O)C(c1ccncc1)N(Cc1ccco1)C(=O)c1ccc(-c2ccccc2)[nH]1 (centres undefined) | . | 52* | 15 | 25 | 35 | 42*
COc1ccc(-c2cc(C(=O)OCc3ccccn3)c3ccccc3n2)cc1 | -7 | 42* | 7 | 22 | 31 | 14
COc1ccc(/C=N/Nc2ncnc3sc4c(c23)CCCC4)cc1OC | -14 | 41* | 11 | 26 | 11 | 18
Cc1ccc2oc(=O)c3cc(C(=O)NCCCN4CCCCCC4)sc3c2c1 | 5 | 13 | 2 | 17 | 9 | .
COCOc1cc(O)c(C(=O)/C=C/c2ccccc2)c(OCOC)c1 | . | 50* | 19 | 37 | 43 | 41*
O=C(O)Cc1coc2ccc3ccccc3c12 | . | 44* | 0 | 17 | 41 | 48*
O=C(N/N=C/c1ccc([N+](=O)[O-])s1)c1ccccc1 | -33 | -27 | 8 | -3 | 7 | .
COc1ccccc1C/C(N)=N/OC(=O)c1ccco1 | -9 | 50* | 17 | 29 | 43 | 38*
O=c1cc(C=NNc2ccc([N+](=O)[O-])cc2)[nH]c(=O)[nH]1 | -11 | . | . | . | . | .
S=c1[nH]nc(C2CCCCC2)n1/N=C/C(Cl)=C\c1ccccc1 | -57 | 34 | 30 | 34 | 45 | .
CC(C)C(c1nnnn1C1CCCC1)N1CCc2ccccc21 (centres undefined) | -39 | 36 | -43 | 14 | 39 | .
O=S(=O)(NCCCNS(=O)(=O)c1c(F)cccc1F)c1ccc2c(c1)OCCO2 | -10 | -11 | 14 | -2 | -11 | .
O=C(NNc1nc2ccccc2s1)c1ccccc1F | -6 | 47* | 21 | 38 | 26 | 28
CCc1ccc(/C=c2\s/c(=C\C(=O)C(C)(C)C)[nH]c2=O)cc1 | -52 | 53* | 16 | 32 | 50 | 44*
C/C(=N\Nc1cc(C(F)(F)F)ccc1Cl)c1ccccc1O | 13 | 47* | -1 | 33 | 25 | 38*
CCOc1ccccc1NC(=O)COC(=O)c1cnc(C)cn1 | -9 | -11 | 14 | 9 | 6 | .
C=CCN1C(=O)C(O)(CC(=O)c2ccc(-n3cccc3)cc2)c2ccccc21 (centres undefined) | -8 | 43* | 12 | 29 | 39 | 36*
COc1cccc(OC)c1C(=O)Nc1ccccc1C(=O)N1CCCC1 | 11 | -26 | 22 | -7 | 5 | .
Cc1ccccc1C(=O)Nc1ccccc1C(=O)NCc1ccccc1 | -14 | 43* | 1 | 25 | 30 | 36*
OCCN1CCN(CCCN2c3ccccc3Sc3ccc(Cl)cc32)CC1 | 16 | 43* | 14 | 19 | -1 | 28
Cc1ccc(-c2noc(CN(C(=O)C(c3ccccc3)c3ccccc3)C(C)C)n2)cc1 | 8 | 41* | 3 | 17 | 16 | 25
COc1ccc(-c2nc3ccccc3c(=O)n2N)cc1 | 0 | 7 | 11 | 3 | 10 | .
SMILES | PfHsp90 set2 | tim10-1 inh | NALP3 yeast inh | TIM10 inh | tim23-1 inh | tim10-1 confirm
CCC(=O)Nc1ccc2ccccc2c1 | -12 | 8 | 20 | -12 | 6 | .
Cc1ccc(N2CC(C(=O)N3CCCc4ccccc43)CC2=O)cc1 (centres undefined) | 5 | 29 | 0 | 15 | 29 | .
O=C(Cc1ccc([N+](=O)[O-])cc1)OCc1c(F)cccc1Cl | -1 | -8 | 13 | -23 | 25 | .
O=S(=O)(c1cccc(-c2csc(-c3cccnc3)n2)c1)N1CCCCC1 | 3 | 26 | 24 | 13 | 29 | .
COc1cccc(Oc2nc(-c3ccncc3)nc3ccccc23)c1 | . | 41* | 24 | 22 | 47 | 22
Cc1ccc(N=Nc2c(O)n(CN3CCOCC3)c3ccccc23)cc1 | . | 44* | 25 | 30 | 13 | 32*
